Screening results (PubChem BioAssay)
Rows were chosen to be rich in hits. Some 2.7% of all compounds tested hit in one or more screens of this group.
MRP resist rev: reverses drug resistance mediated by MRP; H69AR cells + 2 uM doxorubicin, CellTiter-Glo, 72 h; differential viability (reversal), % at 10 µM; hit rate 0.04% among 85,000; AID 602;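 active = viability drop by adding the cancer drug above about 55%, with treated viability meeting a 40% cutoff, limit read from the data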;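 note: viability without doxorubicin minus viability with 2 µM doxorubicin for each compound; larger differential means the compound sensitizes cells more to doxorubicin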
ERa SRC1 pot: ER-alpha (human) coactivator binding potentiation; P03372; AID 639; TR-FRET ERalpha-LBD/SRC-Cy5 coactivator binding, 2 h; 100 = basal binding, no effect; coactivator binding (% of control), % at 25.6 µM; hit rate 1.3% among 86,000; in the data active = activity above about 200%;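 note: binding measured in presence of low estradiol as agonist stimulus; 0% = peptide alone without receptor and 100% = receptor with peptide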
MRP1 act: MRP-1 activation. H69AR cells + doxorubicin, viability rescue, CellTiter-Glo. viability increase, % at 10 µM. hit rate 0.61% among 140,000. AID 799;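 active = viability gain under doxorubicin at or above a set limit, the compound median plus 3 SD, cut at about 4.7% in these data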;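 note: MRP-1 overexpressing cells given doxorubicin 25 µM after compound pretreatment; 18-22 h compound pretreatment then 72 h with doxorubicin before readout; 0% = doxorubicin-only wells and 100% = vehicle-treated cells without doxorubicin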
ERb SRC1 inh: ER-beta (human) coactivator binding inhibition; TR-FRET ER-beta LBD / SRC1-Cy5 peptide binding; receptor agonist-loaded with 1 µM estradiol; hit rate 1.3% among 86,000; Q92731; AID 633; inhibition, % at 25.6 µM;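 active = compounds whose percent inhibition of the receptor-coactivator binding signal exceeds about 50% in the single-dose screen, limit read from the data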;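 note: 0% = receptor plus peptide wells without compound and 100% = peptide-only wells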
Target sequence (Q92731 whole entry, looked up, the tested form may be a part): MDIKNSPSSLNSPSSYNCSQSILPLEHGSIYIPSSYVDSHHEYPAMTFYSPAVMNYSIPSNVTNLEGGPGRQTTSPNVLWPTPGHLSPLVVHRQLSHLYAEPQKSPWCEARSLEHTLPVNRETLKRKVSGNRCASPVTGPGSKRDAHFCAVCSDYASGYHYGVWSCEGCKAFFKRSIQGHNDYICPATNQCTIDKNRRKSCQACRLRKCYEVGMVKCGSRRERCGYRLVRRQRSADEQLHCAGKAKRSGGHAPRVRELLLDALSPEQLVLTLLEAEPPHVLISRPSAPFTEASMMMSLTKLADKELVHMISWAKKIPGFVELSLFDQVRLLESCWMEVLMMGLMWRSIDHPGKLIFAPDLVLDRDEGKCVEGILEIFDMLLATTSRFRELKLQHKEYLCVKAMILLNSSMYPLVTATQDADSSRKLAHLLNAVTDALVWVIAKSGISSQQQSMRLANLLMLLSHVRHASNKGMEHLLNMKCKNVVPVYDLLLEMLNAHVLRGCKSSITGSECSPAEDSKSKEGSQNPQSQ
ERa SRC1 inh: ER-alpha (human) coactivator binding inhibition; TR-FRET ER-alpha LBD / SRC-1 peptide, estradiol-bound; inhibition, % at 25.6 µM; hit rate 1.7% among 86,000; AID 629; in the data active = inhibition above about 50%;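 note: 0% = receptor plus peptide control and 100% = peptide only without receptor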
* hit, by the source's call; . = not tested or not shown; [ ] = remark or other dose.

SMILES | MRP resist rev | ERa SRC1 pot | MRP1 act | ERb SRC1 inh | ERa SRC1 inh
COc1cc2c(cc1OC)CN(S(=O)(=O)c1ccc3c(c1)OCCO3)CC2 | 11 | 104 | 0 | -2 | -4
O=C(O)[C@@H](c1ccccc1)N1Cc2ccccc2C1=O | 1 | 597*[fluorescence artefact?] | 0 | 17 | -18
COc1c(F)c(F)c(C(=O)Nc2ccc(N3CCN(Cc4ccccc4)CC3)cc2)c(F)c1F | -13 | 82 | -1 | 21 | -7
Cc1ccc(C)c2sc(NC(=O)c3ccc(N4CCCCC4)c([N+](=O)[O-])c3)nc12 | . | . | 6.7* | . | .
O=C(CN(c1cccc(Cl)c1)S(=O)(=O)c1ccc(Cl)cc1)N1CCc2ccccc2C1 | . | . | -2 | . | .
O=C(Cn1c(=O)oc2cc(S(=O)(=O)N3CCCC3)ccc21)Nc1ccc(C(F)(F)F)cc1 | 16 | 144 | 3 | 3 | 69*[fluorescence artefact?]
CCc1ccc(NC(=O)c2ccc3c(c2)C(=O)N(CCOC)C3Nc2ccc(CC)cc2)cc1 (centres undefined) | . | . | -4 | . | .
COc1cccc(NC(=O)c2cccnc2)c1 | -3 | 109 | -3 | -4 | -6
CC(O)(CS(=O)(=O)Cc1ccccc1)C(=O)Nc1ccc(C(F)(F)F)cc1 (centres undefined) | . | . | 7.9* | . | .
O=c1c2ccccc2nc(/C=C/c2ccc([N+](=O)[O-])o2)n1CCCO | . | . | -3 | . | .
Cc1ccc(NC(=O)CC2SC(=O)NC2=O)cc1 (centres undefined) | . | . | 2 | . | .
CCn1c(=NC(=O)CN2C(=O)CCC2=O)sc2c(OC)ccc(OC)c21 | . | . | -1 | . | .
COC(=O)c1ccc(NC(=O)C(=O)N2CCN(C(=S)Nc3cccc(OC)c3)CC2)cc1 | . | . | 6.2* | . | .
CC(C)NC(=O)c1ccc2c(=O)n(Cc3ccco3)c(=S)[nH]c2c1 | 12 | 115 | -4 | -2 | 0
CCCOc1cccc(C2C(C(=O)c3ccc(C)o3)=C(O)C(=O)N2CCCN(C)C)c1 (centres undefined) | 0 | 129 | . | -3 | -1
O=C(c1cnn2c(C(F)(F)F)cc(-c3cccs3)nc12)N1CCN(C(c2ccccc2)c2ccccc2)CC1 | 5 | 114 | 8.3* | -15 | -11
CCOC(=O)N1CCC(Nc2c(Nc3ccc(C)c(C)c3)c(=O)c2=O)CC1 | 65* | 93 | -5 | -13 | -10
COc1ccc2nc(/N=C/c3c(C)[nH]n(-c4ccc(C)cc4C)c3=O)sc2c1 | . | . | -2 | . | .
CCOC(=O)C1=C(N)n2c(s/c(=C\c3cccnc3)c2=O)=C(C(=O)OC)C1c1cccnc1 (centres undefined) | -19 | 266*[fluorescence artefact?] | . | 19 | 72*[fluorescence artefact?]
COC(=O)N/N=C\c1ccc(-c2cc(Cl)c(Cl)cc2Cl)o1 | . | . | 4 | . | .
CCC(=O)N1CCn2c1nc1ccccc12 | 3 | 91 | -2 | 55*[fluorescence artefact?] | 5
CC(C)(C)c1ccc(-c2nc(-c3ccncc3)no2)cc1 | 9 | 99 | 6.2* | -7 | -7
Cc1nn(-c2ccccc2)c(Cl)c1/C=N/Nc1ccc(Cl)c(C(=O)O)c1 | . | . | -1 | . | .
COc1ccc2[nH]c3nc(SCc4nnc(-c5ccc(C)cc5)o4)nnc3c2c1 | -28 | 197 | -1 | 64*[fluorescence artefact?] | 81*
CS(=O)(=O)N(CC(=O)N1CCN(c2ccccc2)CC1)c1ccccc1Cl | -1 | 117 | . | 0 | -1
SMILES | MRP resist rev | ERa SRC1 pot | MRP1 act | ERb SRC1 inh | ERa SRC1 inh
O=C(Nc1cccc(C(F)(F)F)c1)c1cnc2n(c1=O)CCS2 | -4 | 285*[fluorescence artefact?] | 0 | 6 | 2
CCOC(=O)c1sc(NC(=O)CCCCCN2C(=O)c3cccc4cccc(c34)C2=O)nc1C | . | . | -3 | . | .
O=S(=O)(NC1CCCCC1Oc1ccccc1)c1ccccc1 (centres undefined) | . | . | -2 | . | .
N#Cc1ccc(OCC(=O)Nc2ccccc2NS(=O)(=O)c2cccs2)cc1 | . | . | -2 | . | .
Cc1oc(-c2ccc(Cl)cc2)nc1CN1CCCC(C(=O)NCc2cccnc2)C1 (centres undefined) | -1 | 109 | -1 | 53* | -7
O=C(Nc1nnc(C2CCCO2)s1)c1ccc(Br)cc1 (centres undefined) | 15 | 44 | -2 | 54* | 21
CCn1c(-c2ccc(F)cc2)cnc1SCC(=O)N1CCCCC1C (centres undefined) | . | . | 0 | . | .
COc1ccc(CCNC(=O)c2ccc3nc(-c4ccco4)c(-c4ccco4)nc3c2)cc1OC | -7 | 36 | -4 | 94*[fluorescence artefact?] | 90*[fluorescence artefact?]
CCC1=NN(C(=O)c2ccc(Br)cc2)C(O)(c2ccc(C)cc2)C1 (centres undefined) | . | . | 0 | . | .
Cc1cc(NC(=O)CSc2nc3c(c(=O)n2-c2ccc(Br)cc2)SCC3)no1 | -18 | 126 | -7 | 29 | 60*[fluorescence artefact?]
COC(=O)N/N=C/c1ccc(-c2cc(Cl)ccc2Cl)o1 | . | . | 4.9* | . | .
CN1CCOCCOCCN(C)C1=O | 1 | 108 | -1 | -1 | -10
CCN1C(=O)c2cccc3c(NC(=O)c4ccc5c(c4)OCCO5)ccc1c23 | -12 | 255* | -2 | 2 | 7
CCOC(=O)c1csc(NC(=O)CSc2nnnn2-c2cccc(OC)c2)n1 | 1 | 143 | -1 | -7 | 4
